The sample as a whole holds a higher share of hits than the screen did.
Anaer choline gr: blocks anaerobic gram-negative growth on choline; calls only; Gram-negative bacterium anaerobic choline minimal medium, absorbance growth; active compounds read low; 0.2% of 55,000 active; call rule not given here
Numbers without * were called inactive; i = inactive; + = active, no number.

SMILES | Anaer choline gr
CCCCCCCCCCCCCCCCOC[C@H](COP(=O)([O-])OCC[N+](C)(C)C)OC(C)=O | i
CN1C2CCC1CC(OC(c1ccccc1)c1ccccc1N)C2 (centres undefined) | i
O=[N+]([O-])/C=C/c1ccc2c(c1)OCO2 | i
O=C(CN1CCN(C(=O)COc2cccc(F)c2)CC1)Nc1nnc(-c2ccccc2)s1 | i
COc1ccc2c(c1)C1(CCN(C(=O)C(C)(C)C)C1)C(=O)N2 (centres undefined) | i
CCCCCCCCCCCCCCCC(=O)OC[C@H](COP(=O)([O-])OCC[N+](C)(C)C)OC(C)=O | i
Cc1cc(NC(=O)c2cccn(Cc3cccc(F)c3)c2=O)ccc1Br | i
CCCC(=O)N1CCC2(C1)C(=O)N(C)c1ccc(OC)cc12 (centres undefined) | i
O=C1C[C@@H]2OCC=C3CN4CC[C@]56c7ccccc7N1[C@H]5[C@H]2[C@H]3C[C@H]46 | +
CCCCCCCCCCCCCCCCOC[C@@H](COP(=O)([O-])OCC[N+](C)(C)C)OC(C)=O | +

Screening data from PubChem.
